# Source: PubChem BioAssay (Broad Institute)
# miR-122 inh – miR-122 suppressors via Renilla sensor increase, primary screen, cell-based, Huh7 psiCHECK-miR122, Renilla luciferase, single point; activation, % at 12.5 µM; actives 0.14% (n = 340,000); 48 h; AID 623901, 2012;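 active means mean activation of 30% or more, with every replicate also reaching 30%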;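 further: 0% = median of neutral control wells and 100% = median of positive control wells; higher luciferase signal means stronger suppression of miR-122 activity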
# Active calls of the source: *. This excerpt belongs to a sample that is enriched for hits.
SMILES,miR-122 inh
CC(C)C#Cc1ccc2c(c1)O[C@H](CN(C)C(=O)NC(C)C)[C@@H](C)CN([C@H](C)CO)S2(=O)=O,-88
C[C@@H]1CN([C@@H](C)CO)S(=O)(=O)c2ccc(/C=C/c3ccccc3)cc2O[C@H]1CN(C)C(=O)Nc1cccc(F)c1,-9
CC(=O)N1[C@H](CNC(=O)C2CC2)[C@H](c2ccc(-c3ccccc3)cc2)[C@@H]1CO,-150
CO[C@H]1CN(C)C(=O)c2cc(NC(=O)Nc3ccccc3)ccc2OC[C@H](C)NC[C@@H]1C,1
COc1cccc(Nc2nc(NCC3CCCO3)c3ccccc3n2)c1 (stereo not drawn),51*
COc1ccc(NS(=O)(=O)c2cc(C)ccc2C)cc1,-539
C[C@H](CO)N1C[C@H](C)[C@@H](CN(C)Cc2ccc(Oc3ccccc3)cc2)Oc2c(NC(=O)C3CCOCC3)cccc2C1=O,-100
CO[C@@H]1CN(C)C(=O)c2cc(NC(=O)NC(C)C)ccc2OC[C@@H](C)N(C(=O)NC(C)C)C[C@@H]1C,0
C[C@@H]1CN([C@H](C)CO)C(=O)c2cc(-c3ccc(C(=O)N(C)C)cc3)cnc2O[C@H]1CN(C)Cc1ccc(C(=O)O)cc1,0
COc1ccc(S(=O)(=O)Nc2ccc3c(c2)C(=O)N([C@@H](C)CO)C[C@H](C)[C@H](CN(C)C(=O)Nc2ccccc2)OCCCC[C@@H](C)O3)cc1,-120
C[C@H](CO)N1C[C@H](C)[C@H](CN(C)Cc2ccc(C(=O)Nc3ccccc3N)cc2)Oc2ccc(NC(=O)Nc3cccc4ccccc34)cc2CC1=O,-96
C[C@@H]1CN([C@H](C)CO)C(=O)c2cc(-c3cncnc3)cnc2O[C@H]1CN(C)Cc1ccc(Oc2ccccc2)cc1,38*
C[C@@H]1CN([C@H](C)CO)S(=O)(=O)c2ccc(/C=C/c3ccccc3)cc2O[C@H]1CN(C)C(=O)c1ccccc1,-8
COc1ccc(/C=C/C(=O)c2ccc[nH]2)c(OC)c1OC,32*
O=S(=O)(c1ccc(F)cc1)N1C[C@H]2[C@@H](c3ccccc31)[C@@H](CO)N2Cc1ccc2c(c1)OCO2,-100
Cc1ccc(S(=O)(=O)N(C)C[C@H]2Oc3ncc(C#CCC(C)C)cc3C(=O)N([C@@H](C)CO)C[C@@H]2C)cc1,-23
CCCN(C)C[C@H]1Oc2cc(Br)ccc2S(=O)(=O)N([C@@H](C)CO)C[C@H]1C,1
CC(C)CC#Cc1cnc2c(c1)C(=O)N([C@@H](C)CO)C[C@@H](C)[C@H](CN(C)C(=O)C1CCCCC1)O2,6
COc1cccc(-c2ccc3c(c2)O[C@H](CN(C)C(=O)C2CCCCC2)[C@H](C)CN([C@H](C)CO)S3(=O)=O)c1,-15
COc1cc2nc(C3CCC3)n(NC(=O)C3CCCC(OC)C3)c(=O)c2cc1OC (stereo not drawn),34*
O=C(COc1ccc(S(=O)(=O)NC2CCCCC2)cc1)Nc1ccc2c(c1)OCCO2,-101
CCC(=O)N1[C@H](CO)[C@H](c2ccccc2)[C@@H]1CN(CC)C(=O)c1ccccc1,36*
C[C@@H]1CN([C@@H](C)CO)C(=O)c2cc(-c3cncnc3)cnc2O[C@H]1CN(C)Cc1ccc(F)cc1,5
COCC(=O)N(C)C[C@H]1Oc2cc(-c3ccc(C#N)cc3)ccc2S(=O)(=O)N([C@@H](C)CO)C[C@H]1C,51*
COC(=O)C[C@H]1CC[C@@H]2[C@@H](COc3ccc(NC(=O)c4cscn4)cc3C(=O)N2C)O1,45*
SMILES,miR-122 inh
COc1ccccc1-c1cnc2c(c1)C(=O)N([C@H](C)CO)C[C@H](C)[C@H](CN(C)C(=O)c1ccccc1)O2,3
C[C@@H]1CCCCO[C@@H](CN(C)CC2CCCCC2)[C@H](C)CN([C@@H](C)CO)C(=O)c2cc(NC(=O)Nc3cccc4ccccc34)ccc2O1,31*
O=c1c2ccccc2nc(/C=C/c2ccc([N+](=O)[O-])o2)n1CCCO,80*
CCCNC(=O)Nc1ccc2c(c1)OC[C@@H](C)N(C)C[C@H](C)[C@H](OC)CN(C)C2=O,0
COc1ccc(NC(=O)/C(Cl)=C(/Cl)S(=O)(=O)Cc2ccccc2)cn1,32*
C[C@H](CO)N1C[C@H](C)[C@@H](CN(C)C)Oc2ncc(C#CC3CC3)cc2C1=O,2
C[C@H](CO)N1C[C@H](C)[C@H](CN(C)C(=O)Nc2ccccc2)Oc2cc(-c3cccc(C(=O)N(C)C)c3)ccc2S1(=O)=O,4
C[C@H]1CN([C@@H](C)CO)C(=O)c2cc(/C=C/c3ccccc3)cnc2O[C@@H]1CN(C)Cc1cccc(C(=O)O)c1,4
C[C@@H]1CN([C@@H](C)CO)S(=O)(=O)c2ccc(C#CCC3CCCC3)cc2O[C@@H]1CN(C)C(=O)CN(C)C,7
CC(C)C#Cc1ccc2c(c1)O[C@H](CN(C)Cc1ccncc1)[C@@H](C)CN([C@H](C)CO)S2(=O)=O,-15
CN(Cc1ccccc1)S(=O)(=O)c1ccc(NC(=S)NC(=O)C2CCCC2)cc1,-124
